Screening data deposited in PubChem BioAssay by National Center for Advancing Translational Sciences (NCATS).
A selection: hits, their analogues and other compounds. The true share with any hit is near 8.7%.
AMA1 RON2 block: qHTS for Inhibitors of AMA1-RON; Towards Development of Antimalarial Drug Lead: Primary Screen | Potency, µM (titrated, usually from 58.2 µM), without a hit: at the top dose activity change, negative = inhibition, usual class: inhibitors | actives 0.2% (n = 360,000) | Plasmodium falciparum AMA1 (3D7) - RON2 peptide interaction | AlphaScreen AMA1-biotinylated RON2 peptide binding;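 further: 0% = vehicle wells and -100% = peptide control; nearly all actives have a fitted effect of over 45% in size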
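AMA1 (3D7) with his tag at 25 nM final met compounds first, then biotinylated RON2 peptide at 25 nM; detection used donor plus acceptor beads, 10 µg/mL apiece, read by AlphaScreen after 30 min at room temperature.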
Pf growth 48h: Primary qHTS for delayed death inhibitors of the malarial parasite plastid, 48 hour incubation | P. falciparum luciferase growth in erythrocytes, 48 h | Potency, µM (doses to about 28.7 µM), without a hit: at the top dose activity change, negative = inhibition, actives largely listed as inhibitors | actives 5.9% (n = 310,000)
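Cell-based growth assay: transgenic P. falciparum expressing firefly luciferase, cultured in red cells within RPMI 1640 containing 0.5% w/v Albumax, 24 mM bicarbonate and gentamycin. A drop in luciferase activity indicates inhibition.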
VACV mCherry inh: qHTS for Stage-Specific Inhibitors of Vaccinia Orthopoxvirus: mCherry Reporter Primary qHTS | actives 0.63% (n = 310,000) | Potency, µM (doses to about 36.5 µM), without a hit: at the top dose activity change, negative = inhibition, usual class: inhibitors | Vaccinia virus mCherry reporter infection, fluorescence; calls by dose curve; tested in A549 cells; further: nearly all actives have a fitted effect of over 35% in size
Pf growth 96h: Primary qHTS for delayed death inhibitors of the malarial parasite plastid, 96 hour incubation; Potency, µM (doses to about 28.7 µM), for inactives: top-dose activity change, negative = inhibition, hits mostly inhibitors; P. falciparum luciferase reporter growth, 96 h; actives 6.9% (n = 320,000)
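P. falciparum expressing integrated firefly luciferase, in erythrocytes at 2% hematocrit, 0.05% parasitemia, incubated with compounds 96 h at 37 C, 5% CO2. Growth inhibition read as loss of luminescence; two-generation exposure targets delayed-death apicoplast inhibitors.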
VACV Venus inh: qHTS for Stage-Specific Inhibitors of Vaccinia Orthopoxvirus: Venus Reporter Primary qHTS | actives 0.46% (n = 330,000) | Vaccinia virus Venus reporter expression, fluorescence | Potency, µM (titrated, usually from 36.5 µM), for the others: at the highest dose activity change, negative = inhibition, most hits filed as inhibitors; calls by dose curve; tested in A549 cells; further: nearly all actives have a fitted effect of over 30% in size
Starred values were filed as active, the others as inactive. Unless noted, the call rests on the fitted dose curve; in most records, active means well fitted curve in the direction sought with a large enough effect; inconclusive means small, poorly fitted or top-dose-only effect, or another doubt; inactive means no such curve, though single readings can be large; an effect the other way counts as inactive or inconclusive. Unless noted, on the % scale 0 is the no-effect control and ±100 the full control effect; potency means the concentration at half of the fitted maximal effect.

What do the screens show for `Oc1ccc(COCc2ccc(F)cc2)c2cccnc12`?
Pf growth 48h: 2.94µM*; Pf growth 96h: 4.15µM*

How did CCOc1ccc(NC(=O)CC2C(=O)NCCN2C(=O)Nc2ccccc2)cc1 (centres undefined) do in these assays?
AMA1 RON2 block: -3.0%; Pf growth 48h: 4.9%; VACV mCherry inh: inactive; Pf growth 96h: 14.7µM*; VACV Venus inh: -7.3%

What do the screens show for `CCN(CC)C(=O)c1ccc(NC(=O)COc2ccc(-c3nn(C)c(=O)c4ccccc34)cc2)cc1`?
AMA1 RON2 block: -10.3%; Pf growth 48h: 13.1µM*; VACV mCherry inh: -12.6%; Pf growth 96h: inconclusive; VACV Venus inh: -26.4%

What do the screens show for `Cc1cccc(C)c1NC(=S)N=Nc1c(O)n(C)c2ccc(S(=O)(=O)N3CCOCC3)cc12`?
AMA1 RON2 block: 50.8%; Pf growth 48h: inconclusive; VACV mCherry inh: -12.4%; Pf growth 96h: inconclusive; VACV Venus inh: 2.1%

Results for CCCN1CCN(CCCNC(=O)c2ccc3c(c2)sc2nc(-c4ccc(C)cc4)cn23)CC1 ?
VACV mCherry inh: 7.08µM*; VACV Venus inh: inconclusive

Results for CC/C(=C(\c1ccc(O)cc1)c1ccc(OCCN(C)C)cc1)c1ccccc1 ?
AMA1 RON2 block: inconclusive; VACV mCherry inh: -15.8%; VACV Venus inh: inconclusive

How did Cc1ccc2cc(C(c3nnnn3C3CCCC3)N3CCN(c4ccccc4)CC3)c(=O)[nH]c2c1 (centres undefined) do in these assays?
AMA1 RON2 block: -5.9%; Pf growth 48h: inconclusive; Pf growth 96h: inconclusive

What do the screens show for `CC1CC(NC(=O)Cc2ccc(Br)cc2)CC(C)(C)C1` (centres undefined)?
AMA1 RON2 block: 10.5%; Pf growth 48h: 11.7µM*; Pf growth 96h: inconclusive

How did Cc1nc2n(c(=O)c1CCN1CCC(c3noc4cc(F)ccc34)CC1)CCC[C@H]2O do in these assays?
VACV mCherry inh: -7.3%; VACV Venus inh: -8.2%

How did O=C(Nc1nc2ccccc2n1CCOc1ccccc1Cl)c1ccccc1 do in these assays?
VACV mCherry inh: -27.6%; VACV Venus inh: -22.6%

How did CCCCc1nc2cc(C(=O)NCc3ccccn3)ccc2o1 do in these assays?
AMA1 RON2 block: 91.0%; Pf growth 48h: -9.6%; Pf growth 96h: 11.7µM*

How did CCCN(CCC)S(=O)(=O)c1ccc2c(c1)N(CC(=O)NCc1ccc(F)cc1Cl)C(=O)CS2 do in these assays?
VACV mCherry inh: -18.7%; VACV Venus inh: -8.9%

What do the screens show for `Cc1cccc(N2CCN(C(=O)CCCCCn3c(=S)[nH]c4ccc(N5CCOCC5)cc4c3=O)CC2)c1C`?
AMA1 RON2 block: 77.8%; Pf growth 48h: 9.28µM*; Pf growth 96h: 2.9%

How did Cc1ccc(C)c(NC(=O)CCc2nnc3ccc(N4CCCC4)nn23)c1 do in these assays?
AMA1 RON2 block: -4.1%; Pf growth 48h: 0.5%; Pf growth 96h: inconclusive

How did CC(=O)c1ccc(S(=O)(=O)N2CCn3cccc3C2c2ccccc2F)cc1 (centres undefined) do in these assays?
VACV mCherry inh: -8.4%; VACV Venus inh: -5.8%

What do the screens show for `C/C(=N\Nc1cccc2ccccc12)c1c(O)n(Cc2ccccc2)c(=O)[nH]c1=O`?
AMA1 RON2 block: -10.6%; Pf growth 48h: 14.7µM*; VACV mCherry inh: -12.3%; Pf growth 96h: inconclusive; VACV Venus inh: 0.4%

Results for CCc1ccc2[nH]c(=O)c(CN(CCN(CC)CC)C(=O)Nc3ccccc3OC)cc2c1 ?
AMA1 RON2 block: -7.0%; Pf growth 48h: 14.7µM*; Pf growth 96h: 31.1%; VACV Venus inh: -7.1%

What do the screens show for `Cc1cc(C)nc(SCC(=O)c2c(N)n(C)c(=O)n(C)c2=O)n1`?
AMA1 RON2 block: -3.3%; Pf growth 48h: 25.0%

How did Cc1cccnc1-c1cccc2c1OC(CNC(=O)C1CCCc3c1[nH]c1ccccc31)C2 (centres undefined) do in these assays?
VACV mCherry inh: -5.7%; VACV Venus inh: -20.8%

What do the screens show for `OCCC1CN(Cc2ccc3ncccc3c2)CCN1Cc1ccccc1` (centres undefined)?
AMA1 RON2 block: -8.2%; Pf growth 48h: -4.5%; VACV mCherry inh: -2.2%; Pf growth 96h: inconclusive; VACV Venus inh: -9.5%

What do the screens show for `CC(=O)N1CCc2cc(S(=O)(=O)NC(CC(C)C)C(=O)N3CCCC3)ccc21` (centres undefined)?
AMA1 RON2 block: -0.2%; Pf growth 48h: 10.9%; Pf growth 96h: 11.7µM*

How did CC(Oc1ccc(F)cc1)C(=O)N1CCC(c2nc3ccccc3s2)CC1 (centres undefined) do in these assays?
VACV mCherry inh: -7.4%; VACV Venus inh: inconclusive

Results for Cc1ccc(Nc2nc(-c3sc(NC(=O)c4ccc([N+](=O)[O-])cc4)nc3C)cs2)cc1 ?
Pf growth 48h: 9.28µM*; Pf growth 96h: 2.62µM*

How did CCOC(=O)c1cnn(-c2cc(C(C)(C)C)nc3c(-c4ccccc4)c(C)nn23)c1N do in these assays?
AMA1 RON2 block: -7.2%; Pf growth 96h: -6.2%

What do the screens show for `COc1ccc(NC(=O)NCCN2C(=O)C3C4C=CC(C4)C3C2=O)cc1` (centres undefined)?
AMA1 RON2 block: -2.2%; Pf growth 48h: 93.9%; VACV mCherry inh: -2.6%; Pf growth 96h: 11.7µM*; VACV Venus inh: 3.9%

What do the screens show for `COc1cc(Nc2ncc3c(n2)CCN(Cc2cccc(C)c2)C3)cc(OC)c1`?
VACV mCherry inh: -1.4%; VACV Venus inh: -6.7%

What do the screens show for `Cc1ccc(CN(C(=O)c2ccco2)C(C(=O)NC2CCCC2)c2cccnc2)cc1` (centres undefined)?
AMA1 RON2 block: -11.0%; Pf growth 48h: inconclusive; VACV mCherry inh: -5.9%; Pf growth 96h: 34.1%; VACV Venus inh: 11.4%

How did Cc1cnc(-n2ncc(C(=O)NCc3ccncc3)c2C(C)C)nc1-c1ccc(F)cc1 do in these assays?
VACV mCherry inh: -22.1%; VACV Venus inh: -16.9%

What do the screens show for `CCOc1cc(OCC)cc(C(=O)Nc2cccnc2)c1`?
AMA1 RON2 block: 0.0%; Pf growth 48h: inconclusive; VACV mCherry inh: -8.8%; Pf growth 96h: 6.2%; VACV Venus inh: -3.8%

How did O=C(N/N=C/c1ccccn1)c1ccc(Cl)c(Cl)c1 do in these assays?
Pf growth 48h: 14.7µM*; Pf growth 96h: inconclusive
